Source: PubChem (National Center for Advancing Translational Sciences (NCATS))
HCMV inh – blocks human cytomegalovirus replication; HFF cells, HCMV-luciferase reporter, 72 h; active compounds read low; activity change, negative = inhibition, % at 57.5 µM; 4.5% of 410,000 active; AID 1259415; in the data active = activity change below about -60%; inconclusive = no clear call, values can overlap the other calls; inactive = above about -39%; also: % is scaled to controls: 0 for no effect and ±100 for the full control effect
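After 16 h attachment at 37C, HFF cells received test compound and HCMV-luciferase (1 PFU/cell); reporter luminescence read 72 h later, data normalized against buffer-only and known inhibitor Salinomycin.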
Shiga toxin inh – inhibitors of Shiga toxin in Vero cells; Vero cells, Shiga toxin protein synthesis inhibition reporter; AID 2315; 9.2% of 290,000 active; inhibition, % at 38.7 µM; in the data active = inhibition mostly above about 28%, no sharp cut-off; inactive = mostly below about 43%; also: 0% is about no effect
Pf growth 48h – inhibits P. falciparum growth in the first generation, 48 h; P. falciparum luciferase growth in erythrocytes, 48 h; Potency, µM (series often up to 28.7 µM), inactives show top-dose activity change, negative = inhibition, actives largely listed as inhibitors; 5.9% of 310,000 active; AID 504832; also: potency is read from the fitted curve at half-maximal effect; % is scaled to controls: 0 for no effect and ±100 for the full control effect
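Compounds are pin-transferred into medium, infected erythrocytes (2% hematocrit, 0.1% parasitemia final) are added, and plates sit one parasite generation at 37 C in 5% CO2. Detection reagent is then added and luminescence measured.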
CHX counter – counter-screen hit for Shiga toxin inhibitors, cycloheximide | cell reporter, cycloheximide protein synthesis inhibition counterscreen | max response, % | 12% of 300,000 active; in the data active = max response mostly above about 13%, no sharp cut-off; inactive = mostly below about 14%; also: read at 38.3 µM for the half of the compounds with a filed dose; 0% is about no effect
Pf growth 96h – P. falciparum growth inhibition at 96 hour, primary screen for plastid delayed-death inhibitors. Potency, µM (series often up to 28.7 µM), for inactives: top-dose activity change, negative = inhibition, most hits filed as inhibitors. 6.9% of 320,000 active. P. falciparum luciferase reporter growth, 96 h; also: potency is read from the fitted curve at half-maximal effect; % is scaled to controls: 0 for no effect and ±100 for the full control effect
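Erythrocytes infected with luciferase-expressing P. falciparum were dispensed at 2% hematocrit and 0.05% parasitemia (final), then incubated with compounds 96 hours at 37 C in 5% CO2. Luminescence after detection reagent addition reported growth.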
An asterisk follows results filed as active. An excerpt weighted towards active compounds, which were near 20% of everything screened. Unless noted, calls follow the shape of the dose curve; as a rule, active = well fitted inhibition curve with a large enough effect; inconclusive = small, poorly fitted or top-dose-only effect, or another doubt; inactive = no such curve, though single readings can be large or run the other way.

How did O=C(Nc1c(-c2ccccc2)nc2ncccn12)c1cc2ccccc2oc1=O do in these assays?
HCMV inh: -1; Shiga toxin inh: -18; Pf growth 48h: 5%; CHX counter: 36*; Pf growth 96h: 6%

How did COC(=O)c1cn(NC(=O)C2CCCO2)c(=O)c2ccccc12 (stereo unspecified) do in these assays?
HCMV inh: 14; Shiga toxin inh: -8; Pf growth 48h: 1%; CHX counter: 1; Pf growth 96h: 12µM*

What do the screens show for `Cc1ccc(C(=O)C[n+]2ccc3ccccc3c2)cc1`?
HCMV inh: 15; Shiga toxin inh: 45; Pf growth 48h: -35%; CHX counter: 22*; Pf growth 96h: -27%

Results for CC(=O)Oc1ccc(C(=O)Nc2cccc(C(=O)NC(C)(C)C)c2)cc1 ?
HCMV inh: -4; Shiga toxin inh: 43; Pf growth 48h: -4%; CHX counter: -2; Pf growth 96h: 5.2µM*

What do the screens show for `CNC(=O)CSc1nc(-c2ccccc2)c(-c2ccccc2)o1`?
HCMV inh: -28; Shiga toxin inh: -13; Pf growth 48h: inconclusive; CHX counter: -2; Pf growth 96h: inconclusive

What do the screens show for `COc1ccc(NC(=O)Cn2c(=O)n(-c3ccc(C)c(C)c3)c(=O)c3c(C)c(C)sc32)cc1`?
HCMV inh: -16

How did Cc1ccccc1OCc1nnc(SCc2cc(=O)[nH]c3ccccc23)n1-c1ccccc1 do in these assays?
HCMV inh: inconclusive; Shiga toxin inh: -11; Pf growth 48h: inconclusive; CHX counter: -1; Pf growth 96h: inconclusive

How did CCC(=O)NC(c1cccs1)c1cc(Cl)c2ccccc2c1O (stereo unspecified) do in these assays?
HCMV inh: 3; Pf growth 48h: 1%; Pf growth 96h: inconclusive

How did Cn1c(CC(=O)c2ccc(Br)cc2)[n+](C)c2ccccc21 do in these assays?
HCMV inh: inconclusive; Shiga toxin inh: -8; Pf growth 48h: 13µM*; CHX counter: -3; Pf growth 96h: 0.74µM*

What do the screens show for `CCCn1c(SCC(=O)NCCCN2CCCC2=O)nc2ccccc2c1=O`?
HCMV inh: 13

What do the screens show for `CC(=O)Nc1cccc(OC(=O)N2CCOCC2)c1`?
HCMV inh: -21; Shiga toxin inh: -18; Pf growth 48h: 22%; CHX counter: 8; Pf growth 96h: inconclusive

What do the screens show for `Cc1c(C)n(CCCN(C)C)c2ncnc(Nc3ccc(F)cc3)c12`?
HCMV inh: -27; Shiga toxin inh: -3; Pf growth 48h: 14%; CHX counter: 7; Pf growth 96h: 22%

How did COc1cccc(-c2cc(C(=O)Nc3cccnc3Cl)no2)c1 do in these assays?
HCMV inh: -27; Shiga toxin inh: 10; Pf growth 48h: 29%; CHX counter: 10; Pf growth 96h: 22%

Results for CCCCNC(=O)c1nc2cc(C)c(C)cc2nc1-c1ccccc1 ?
HCMV inh: 17

Results for NC(=O)c1c[nH]c2ccccc12 ?
HCMV inh: 18; Shiga toxin inh: 6; Pf growth 48h: inconclusive; CHX counter: 10; Pf growth 96h: 43%

Results for COc1ccc(Cn2c(-c3ccc(OC)cc3)nc3c(c(=O)c4ccccc4n3C)c2=O)cc1 ?
Shiga toxin inh: -3; Pf growth 48h: 12µM*; CHX counter: -3; Pf growth 96h: 9.3µM*

Results for CN1C[C@H](C(=O)N[C@]2(C)O[C@@]3(O)[C@@H]4CCCN4C(=O)[C@H](Cc4ccccc4)N3C2=O)C[C@@H]2c3cccc4[nH]cc(c34)C[C@H]21 ?
Pf growth 48h: 7.6µM*; Pf growth 96h: inconclusive

Results for COc1cc(C(=O)NCc2nnc(SCC(=O)NCc3ccco3)o2)cc(OC)c1OC ?
HCMV inh: -21; Shiga toxin inh: -13; Pf growth 48h: 5%; CHX counter: -3; Pf growth 96h: -3%

What do the screens show for `COc1ccccc1NC(=O)COC(=O)/C=C/c1ccc2c(c1)OCO2`?
HCMV inh: -32; Shiga toxin inh: 84*; Pf growth 48h: 44%; CHX counter: 52*; Pf growth 96h: 2%

What do the screens show for `CC(C)n1c(=O)c2ccccc2n1Cc1cn(Cc2cccnc2)nn1`?
HCMV inh: -16

How did CCOc1ccccc1NC(=O)c1ccc(OCC)c([N+](=O)[O-])c1 do in these assays?
HCMV inh: -65*; Shiga toxin inh: -7; Pf growth 48h: 3%; CHX counter: 9; Pf growth 96h: 197%

How did OC(CN1CCCCC1)Cn1c2ccccc2c2cc(Br)ccc21 (stereo unspecified) do in these assays?
HCMV inh: -26; Shiga toxin inh: -4; Pf growth 48h: 12µM*; CHX counter: -3; Pf growth 96h: 9.3µM*

What do the screens show for `COC(=O)c1ccc2c(c1)NC(=O)CS2`?
HCMV inh: 11; Shiga toxin inh: -3; Pf growth 48h: 12µM*; CHX counter: -2; Pf growth 96h: -1%

How did CCC(=O)NC(c1cccs1)c1cc(Br)c2cccnc2c1O (stereo unspecified) do in these assays?
Pf growth 48h: 0.93µM*; Pf growth 96h: 2.9µM*

What do the screens show for `NC(=O)Cn1nnc(-c2ccc(C(F)(F)F)cc2)n1`?
HCMV inh: -24; Shiga toxin inh: 32*; Pf growth 48h: 39%; CHX counter: 17; Pf growth 96h: 6%

Results for CN1CCN(C2CN(Cc3ccc([N+](=O)[O-])cc3)S(=O)(=O)C2)CC1 (stereo unspecified) ?
HCMV inh: -5

Results for O=C(Nc1ccccc1-c1nnn(CC(=O)N2CCCc3ccccc32)n1)c1ccc(Cl)cc1 ?
HCMV inh: inconclusive; Shiga toxin inh: 9; Pf growth 48h: inconclusive; CHX counter: -2; Pf growth 96h: 12µM*

How did Nc1cc(-c2ccc(Cl)cc2)nn1S(=O)(=O)c1ccc(Cl)cc1 do in these assays?
HCMV inh: -25; Shiga toxin inh: -16; CHX counter: -1; Pf growth 96h: 3.3µM*

What do the screens show for `COc1ccc(NC(=O)c2ccc(-n3c(C)ccc3C)cc2)c(OC)c1`?
HCMV inh: -19; Shiga toxin inh: 5; Pf growth 48h: inconclusive; CHX counter: -2; Pf growth 96h: inconclusive

How did Cc1ccc2nc(N3CCN(C(=O)C4COc5ccccc5O4)CC3)sc2c1 (stereo unspecified) do in these assays?
HCMV inh: 59

How did CCC1CCCCN1CCCNC(=O)C1CCN(Cc2nc(-c3ccc(Cl)cc3)oc2C)CC1 (stereo unspecified) do in these assays?
Shiga toxin inh: -5; Pf growth 48h: 5.2µM*; CHX counter: -1; Pf growth 96h: -11%
